CHOP inhibitor = CHOP inhibition in unfolded protein response. CHO-K1 CHOP-promoter luciferase, tunicamycin-induced, 15-18 h. inhibition, % at 10 µM. actives 3.8% (n = 220,000);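 active = compounds that reduced the stress-induced luciferase reporter signal by more than about 70% of percent inhibition, limit read from the data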
TRPM1 prom inh = inhibitors of MITF-driven TRPM1 promoter in melanoma cells; SK-MEL-5 TRPM1 promoter luciferase, 24 h; inhibition, % at 12.5 µM; actives 0.83% (n = 330,000);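 active = mean inhibition across replicates of 60% or more, whatever share of single replicates reaches that level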
KKLEB tox = CF airway cell cytotoxicity counter-screen. KKLEB CF airway cells viability, ATPlite luminescence, overnight; hits give low values; cells stimulated with P. aeruginosa culture filtrate. AID 602141. activity change (cytotoxicity), % at 5 µM. actives 0.36% (n = 360,000);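 active = corrected activity change at or below -50% at 5 µM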
HIF-2a inh = inhibitors of HIF-2a | 786-0 RCC cells HIF-2a reporter, luciferase luminescence, overnight | inhibition, % at 18.8 µM | actives 0.72% (n = 360,000) | AID 624352;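 active = inhibition of the luminescence signal of 40% or more relative to plate controls, in a single-dose primary screen at 18.75 µM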
Peg3 prom inh = Peg3 promoter activity inhibition | HeLa PEG-Prom luciferase reporter, luminescence, overnight | inhibition, % at 20 µM | actives 1.7% (n = 360,000) | AID 588405;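 active = inhibition of at least 50% at 20 µM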
CF NFkB block = blocks PAF-induced NF-kB reporter in cystic fibrosis cells; actives 0.86% (n = 360,000); inhibition, % at 5 µM; KKLEB NF-kB-GFP reporter, GFP fluorescence overnight;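 active = at least 50% inhibition at 5 µM, scaled per plate between neutral and stimulator controls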;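 note: PAF is a Pseudomonas aeruginosa culture filtrate used as stimulus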
Hits are given with their value; n = inactive; x = no result given. Only some compounds are listed: those with a hit (about 4.3% of all), similar ones and a draw of the others.

SMILES | CHOP inhibitor | TRPM1 prom inh | KKLEB tox | HIF-2a inh | Peg3 prom inh | CF NFkB block
O=c1[nH]c(/C=C/c2cccc3ccccc23)nc2ccccc12 | n | n | n | n | n | n
COc1ccc(Br)cc1CN1CCN(Cc2c[nH]c3ccccc23)CC1 | x | n | n | n | 52 | n
C[C@@H]1CN([C@@H](C)CO)C(=O)CCCn2nncc2CO[C@@H]1CN(C)S(=O)(=O)c1ccc(Oc2ccccc2)nc1 | x | x | n | n | n | n
CCC(=O)NC(C)c1cc(Cl)c2cccnc2c1O (configuration not stated) | x | n | n | n | n | n
Cc1cnc(NC(=O)CSc2ncc(-c3ccccc3)n2Cc2ccco2)s1 | 73 | n | n | n | n | n
Cc1ccc(C(NC(=O)C2CCCCC2)c2c(O)ccc3ccccc23)cc1 (configuration not stated) | n | n | n | n | 53.5 | n
C[C@@H]1CCCCO[C@@H](CN(C)S(=O)(=O)c2ccc(F)cc2)[C@@H](C)CN([C@H](C)CO)C(=O)c2cc(NC(=O)c3ccccc3)ccc2O1 | x | x | n | n | n | n
Cc1ccc(-n2c(CCc3ccccc3)nnc2SCC(=O)NCc2ccccc2)cc1C | 85.1 | n | n | n | n | n
CCOC(=O)c1cc2c(ccn2C)n1Cc1ccccc1C | 70 | n | n | n | n | n
CC1(C(=O)NS(=O)(=O)c2ccc(Cl)cc2)CCN1C(=O)Cc1ccsc1 (configuration not stated) | x | x | n | n | n | n
Cc1c(-c2cccc(Cl)c2)nc2ccccc2c1C(=O)NC1CC1 | x | n | n | n | n | n
COc1ccc(C(=O)Oc2c(CN3CCOCC3)cc(Cl)c3cccnc23)cc1 | n | n | n | n | n | n
OC[C@H]1O[C@@H](n2cnc3c(NC4CCCC4)ncnc32)C(O)[C@H]1O (some centres not stated) | n | x | x | x | x | x
CC1=NOC(=O)/C1=C/c1ccc(O)c(Br)c1 | x | n | n | n | n | n
COc1ccccc1NCC(=O)N/N=C/c1c(O)ccc2ccccc12 | x | n | n | n | 56.0 | n
Cc1cc(C(C)(C)C)cc(C)c1Cn1c2[n+](c3ccc(C(F)(F)F)cc31)CCCCC2 | n | 84 | n | n | 56 | n
CC(C)C(N)c1csc(NC(=O)Nc2ccccc2C(C)(C)C)n1 (configuration not stated) | x | x | n | n | n | n
CCCCSc1nc2sc3c(c2c(=O)[nH]1)CC(C)(CC)OC3 (configuration not stated) | x | n | n | n | n | n
CCOc1ccc(Oc2c(/C=N/NC(=O)COc3ccccc3OC)c(C)nn2-c2ccccc2)cc1 | 85 | n | n | n | n | n
Cc1nc(NC(=O)c2ccccc2)sc1-c1csc(Nc2ccc(C(=O)O)cc2)n1 | n | n | n | n | n | 66.1
CCCc1ccc(OC(=O)c2ccc(O)cc2Cl)cc1 | 87 | n | n | n | n | n
CC1(C(=O)NS(=O)(=O)c2ccc3ccccc3c2)CCN1C(=O)CC1CCCCC1 (configuration not stated) | x | x | n | n | n | n
CCCC1Cc2c(sc(NC(=S)NC(=O)c3ccccc3)c2C#N)CO1 (configuration not stated) | 86 | x | x | x | x | x
c1ccc(-c2cn3nc(-c4ccccc4)cnc3n2)cc1 | n | n | n | n | n | n
CC(C)(C)CCN1CCC(CN2CCNC2=S)CC1 | x | x | n | n | n | n
SMILES | CHOP inhibitor | TRPM1 prom inh | KKLEB tox | HIF-2a inh | Peg3 prom inh | CF NFkB block
COc1ccc2nc(/N=C\N(C)C)sc2c1 | n | n | n | n | n | n
Cc1cc(-n2c(C)cc(C(=O)CN3C(=O)C(=O)N(C)C3=O)c2C)no1 | x | n | n | n | n | n
CN(C)c1ccc(/C=C/c2nc3ccccc3c(=O)[nH]2)cc1 | x | n | -77 | n | n | n
O=C1NC(=O)C(c2ccccc2)(c2ccc(Cl)cc2Cl)N1 (configuration not stated) | x | n | n | n | n | n
COc1ccc(CCN(C(=O)C(F)(F)F)C(C(=O)NC2CCCC2)c2cccs2)cc1 (configuration not stated) | 79.9 | n | n | n | n | n
O=C(c1ccco1)N(Cc1ccc([N+](=O)[O-])cc1)c1ccc(Br)cc1 | 70 | n | n | n | n | n
O=C(N/N=C(\c1ccccc1)c1ccccn1)c1ccccc1Cl | x | n | n | n | 54 | n
Cc1[nH]c2ccccc2c1CN1CCC(Cc2ccccc2)CC1 | n | n | n | n | 78 | n
C=CCOc1cccc(C(=O)N2CCCC(CCC(=O)NCc3ccccc3F)C2)c1 (configuration not stated) | n | n | n | n | n | n
COc1ccc(Oc2cn[nH]c2-c2ccc(O)cc2O)cc1 | n | n | n | n | n | n
CC(=O)OCC(=O)C1(O)CCC2C3CCC4=CC(=O)C=CC4(C)C3(F)C(O)CC21C (configuration not stated) | x | n | n | n | n | 73
Cc1ccc(C2=NN(C(=O)CNCCO)C(c3cccs3)C2)cc1 (configuration not stated) | x | n | n | n | n | n
COC(=O)[C@@]12C[C@@H](CC(=O)N3CCC(c4ccccc4)CC3)C(=O)N(CCc3ccc(OC)c(OC)c3)C1=CCC(C)(C)C2 | x | x | x | n | x | x
COc1ccc2[nH]c3c(NCCC4=CCCCC4)ncnc3c2c1 | 72 | n | n | n | n | n
O=C1c2ccccc2C(=O)c2c(/C=C/N3CCCCC3)ccnc21 | x | 95 | n | n | n | n
CCC1C(=O)CC(c2ccccc2)NC1c1ccccc1 (configuration not stated) | n | n | n | n | n | n
O=C(NN=C(c1ccccc1)c1ccccn1)c1ccccc1 | x | 67 | n | n | n | n
COc1ccc(NC(=O)c2cc(-c3ccc(F)cc3OC)n[nH]2)c(C)c1 | x | x | n | n | n | n
O=C(O/N=C1\CCCc2ccccc21)c1ccc(F)cc1 | 72 | n | n | n | n | n
COc1cc(CNCc2ccncc2)cc(Br)c1OCc1ccccc1F | n | n | n | n | n | n
Cc1cc(C(=O)CCl)c(C)n1-c1c(C)n(C)n(-c2ccccc2)c1=O | n | n | n | n | 60 | n
Oc1c(-c2cc(-c3ccco3)[nH]n2)ccc2ccccc12 | 75 | n | n | n | n | n
CCOC(=O)C1(CCCc2ccccc2)CCN(C(=O)c2cc(C)nn2CC)CC1 | x | n | n | n | n | n
CCOC(=O)c1ccc([N+](=O)[O-])c(CS(=O)(=O)c2ccc(Cl)cc2)c1 | x | n | n | n | n | n
Cc1ccccc1CSCC(=O)c1c(N)n(CC(C)C)c(=O)n(C)c1=O | 81 | n | n | n | n | n
CCCN(CCC)c1nc2ccccc2n2c(C)nnc12 | 83.1 | n | n | n | n | n
CCCCOCCCNC(=O)C[C@@H]1C[C@@]2(C(=O)OCC)CCCC=C2N(CCc2ccc(OC)c(OC)c2)C1=O | x | x | x | n | x | x

Assay outcomes deposited in PubChem by several laboratories.
